In PubChem BioAssay AID1903 (Southern Research Specialized Biocontainment Screening …, 2009):
The whole screen tested about 310,000 compounds, of which about 1,200 (0.39%) were called active. No rule for the calls is given here. Only a sample is shown. Potency and affinity values are given separately.

Biological target: Large T antigen (Simian virus 40) (UniProt P03070)
Experiment: SV40 large T antigen inhibitors, biochemical (AID 1903)
Conditions: SV40 large T antigen ATPase/helicase inhibition assay; at 20 µM; hits give high values

Large T antigen (Simian virus 40), sequence (P03070 whole entry, looked up): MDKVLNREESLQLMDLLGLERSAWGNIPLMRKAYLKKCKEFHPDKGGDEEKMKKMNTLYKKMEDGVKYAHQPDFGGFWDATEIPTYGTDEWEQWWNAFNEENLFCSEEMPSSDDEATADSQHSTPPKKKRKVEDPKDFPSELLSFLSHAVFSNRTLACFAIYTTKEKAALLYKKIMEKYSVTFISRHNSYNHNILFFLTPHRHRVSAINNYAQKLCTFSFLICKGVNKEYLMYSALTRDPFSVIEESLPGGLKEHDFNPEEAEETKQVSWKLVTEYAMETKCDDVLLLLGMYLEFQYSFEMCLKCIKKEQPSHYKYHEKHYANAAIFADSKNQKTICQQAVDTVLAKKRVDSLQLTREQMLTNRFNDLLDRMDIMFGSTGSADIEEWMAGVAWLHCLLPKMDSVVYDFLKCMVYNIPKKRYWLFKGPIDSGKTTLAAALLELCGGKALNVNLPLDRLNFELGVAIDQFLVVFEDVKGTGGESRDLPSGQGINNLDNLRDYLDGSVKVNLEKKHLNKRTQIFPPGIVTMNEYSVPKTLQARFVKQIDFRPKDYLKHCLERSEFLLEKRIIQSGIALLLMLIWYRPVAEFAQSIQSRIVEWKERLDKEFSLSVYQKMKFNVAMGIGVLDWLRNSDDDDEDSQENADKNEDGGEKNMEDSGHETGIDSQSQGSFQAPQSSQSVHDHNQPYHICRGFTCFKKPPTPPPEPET

inhibition, inactive:
CCN(CC)S(=O)(=O)c1ccc(N=Nc2c(N)[nH]c(=O)[nH]c2=O)cc1 12.4%
O=C(CCn1c(=S)[nH]c2ccccc2c1=O)NCCc1ccc(Cl)cc1 7.2%
O=C(CCn1c(=S)[nH]c2ccccc2c1=O)NCCc1ccccc1 4.97%
CC(=O)NC(CC(=O)N1CCCC1)c1ccccc1 (stereo unspecified) 21.8%
O=C(NCc1ccc2c(c1)OCO2)c1ccc2c(c1)S(=O)(=O)c1ccccc1C2=O 0.8%
Cn1c(=O)oc2cc(S(=O)(=O)NC3CCCCC3)ccc21 -17.1%
Cn1c(=O)oc2cc(S(=O)(=O)NC3CCCCCCC3)ccc21 -1.85%
CCCCC(=O)Nc1ccc(C(=O)NCCc2ccc(S(N)(=O)=O)cc2)cc1 1.78%
N=c1c2c(ncn1Cc1ccco1)Oc1cc(O)ccc1C2c1ccccc1 (stereo unspecified) 26.2%
O=C1NN(c2ccccc2)C(=O)/C1=C/c1cccs1 28.5%
O=C1NN(c2ccccc2)C(=O)/C1=C\c1ccccc1 17.5%
COc1ccc(-c2nc(CS(=O)(=O)CC(=O)NCCCc3ccccc3)c(C)o2)cc1 -0.82%
O=C(OCC(=O)N1CCCc2ccccc21)c1cc(S(=O)(=O)N2CCOCC2)ccc1Cl 15.5%
O=C(COc1ccc2ccccc2c1Br)NCc1ccccn1 9.07%
Cc1cccc(C)c1NS(=O)(=O)c1cc2c3c(c1)CC(=O)N3CCC2 -3.87%
Cc1ccc(S(=O)(=O)Nc2ccc(N(C)C)cc2)cc1 37.5%
CN(C)c1ccc(S(=O)(=O)c2ccc(Cl)cc2)cc1 1.2%
Cc1ccc(NS(=O)(=O)c2cc3c4c(c2)CC(=O)N4CCC3)cc1C 7.5%
CN(C)c1ccc(NS(=O)(=O)c2cc(Cl)ccc2Cl)cc1 25.6%
CCN(CC)S(=O)(=O)c1cc(NS(=O)(=O)c2cccc(Cl)c2)ccc1C 2.93%
O=C(CN1C(=O)C(=O)N(Cc2ccco2)C1=O)c1c[nH]c2ccccc12 28.3%
C=CCc1ccc(OCCOCCOc2ccccc2[N+](=O)[O-])c(OC)c1 -1.8%
C=CCOc1ccc(C2c3c(oc4ccccc4c3=O)C(=O)N2CCCN2CCOCC2)cc1 (stereo unspecified) 10.1%
O=C(COn1nnc2ccc(Cl)cc21)Nc1ccc(F)cc1 19.7%
COc1cc(/C=C2\N=C(C)OC2=O)cc(Cl)c1OC(C)=O 13.6%
CC(=O)NC1CC2CCCC(C1)N2S(=O)(=O)c1cccc(F)c1 (stereo unspecified) 2.38%
COc1ccc(S(=O)(=O)Nc2cccc(-c3ccc4nncn4n3)c2)c(OC)c1 12.4%
Brc1ccc(-c2nc3ncccn3c2NC2CCCCC2)o1 12.4%
Cc1ccc(Nc2c(-c3ccc(C)o3)nc3ncccn23)cc1 33.8%
Cc1ccc(-n2cc(CCCCCCCCC(=O)O)nn2)cc1 8.47%
COc1ccc(/C=N/NC(=O)CN2CCSCC2)c(OC)c1 17.5%
COC(=O)/C=C/C(=O)Nc1cccc(C(F)(F)F)c1 17.3%
COc1ccc(NC(=O)/C=C/C(=O)O)cc1Cl 4.09%
O=C(CCCC(=O)c1ccc(O)cc1)c1ccc(O)cc1 9%
CCCCC(=O)c1ccc(O)cc1 4.42%
COc1ccc(N2CCN(C(=O)C3COc4ccccc4O3)CC2)cc1 (stereo unspecified) 15.2%
O=C(O)CCCC(=O)N(Cc1ccccc1)Cc1ccccc1 8.76%
COc1ccc(OC)c(S(=O)(=O)N2CCC(C(=O)N3CCc4ccccc4C3)CC2)c1 -3.29%
Cc1ccc(C(=O)Nc2nc(=O)n(C(=O)c3ccccc3Cl)s2)cc1 6.99%
CN(C)c1ccc(Nc2ccc([N+](=O)[O-])cn2)cc1 32.5%
COc1ccc(Nc2cc(Nc3ccc(OC)cc3)ncn2)cc1 6.82%
COc1ccc(S(=O)(=O)N2CCCN(CC(=O)Nc3ccc4c(c3)OCO4)CC2)cc1 -44.5%
O=C(COC(=O)C1=COCCO1)NC1CCCCC1 4.07%
CCOC(=O)C1=C(C)N=c2s/c(=C3/C(=O)Nc4ccccc43)c(=O)n2C1c1ccc(C)cc1 (stereo unspecified) 24.6%
COC(=O)C1=C(C)N=c2s/c(=C3\C(=O)Nc4ccccc43)c(=O)n2C1c1ccccc1 (stereo unspecified) 12.3%
O=C(CCCC(=O)NCCc1ccccc1)NCCc1ccccc1 3.18%
Cc1ccc(-c2noc(C3CCCN(S(=O)(=O)c4ccc5ccccc5c4)C3)n2)o1 (stereo unspecified) -0.86%
Cc1ccc(S(=O)(=O)N2CCCC(c3nc(-c4ccc(C)o4)no3)C2)cc1 (stereo unspecified) 6.08%
CC(C)(C)c1cc(-c2nc(N)nc(N)n2)cc(C(C)(C)C)c1 6.71%
COc1cccc(CN2CCCC(N3CCc4ccccc4C3)C2)c1O (stereo unspecified) 11.4%
CC1CCN(C2=C(NS(=O)(=O)c3ccc(Cl)cc3)C(=O)c3ccccc3C2=O)CC1 16.2%
COc1ccc(NC(=O)Nc2ccc(O)c3ccccc23)cc1 27.9%
COc1ccc(C(=O)Nc2cccc3ccccc23)cc1 16.2%
CC1(C)Cc2ccccc2C(=C(C#N)C#N)N1 4.69%
CCOC(=O)c1ccc(NC(=O)c2cc3ccccc3o2)cc1 8.26%
O=C1N/C(=C/c2ccc(Br)cc2)C(O)=C1C=NCc1ccccc1 4.99%
O=C1N/C(=C\c2ccccc2)C(O)=C1C=NCc1ccccc1 18.3%
COC1=C(Nc2ccccc2)C(=O)c2ccccc2C1=O -28.6%
COC1=C(Nc2ccc(C)cc2)C(=O)c2ccccc2C1=O 3.75%
Cc1ccc(-c2nc(CS(=O)CC(=O)NCCN3CCOCC3)c(C)o2)cc1 (stereo unspecified) -1.85%
CC(=O)Cc1nsc(Nc2ccc(F)cc2)n1 5.39%
